# Measurements from PubChem BioAssay (Tox21).
# Inconclusive results are not listed. Activity calls are given as the source filed them. Calls follow the shape of the dose curve; as a rule, active = well fitted activation curve with a large enough effect in the signal ratio in the repeat runs (not every such curve was filed as active); inconclusive = weak or mixed curves, or effect the other way; inactive = no such curve, though single readings can be large or run the other way; the % refers to the signal ratio.
# Molecular target: Glucocorticoid receptor (Homo sapiens) (UniProt P04150)
# Sequence (P04150 whole entry, looked up): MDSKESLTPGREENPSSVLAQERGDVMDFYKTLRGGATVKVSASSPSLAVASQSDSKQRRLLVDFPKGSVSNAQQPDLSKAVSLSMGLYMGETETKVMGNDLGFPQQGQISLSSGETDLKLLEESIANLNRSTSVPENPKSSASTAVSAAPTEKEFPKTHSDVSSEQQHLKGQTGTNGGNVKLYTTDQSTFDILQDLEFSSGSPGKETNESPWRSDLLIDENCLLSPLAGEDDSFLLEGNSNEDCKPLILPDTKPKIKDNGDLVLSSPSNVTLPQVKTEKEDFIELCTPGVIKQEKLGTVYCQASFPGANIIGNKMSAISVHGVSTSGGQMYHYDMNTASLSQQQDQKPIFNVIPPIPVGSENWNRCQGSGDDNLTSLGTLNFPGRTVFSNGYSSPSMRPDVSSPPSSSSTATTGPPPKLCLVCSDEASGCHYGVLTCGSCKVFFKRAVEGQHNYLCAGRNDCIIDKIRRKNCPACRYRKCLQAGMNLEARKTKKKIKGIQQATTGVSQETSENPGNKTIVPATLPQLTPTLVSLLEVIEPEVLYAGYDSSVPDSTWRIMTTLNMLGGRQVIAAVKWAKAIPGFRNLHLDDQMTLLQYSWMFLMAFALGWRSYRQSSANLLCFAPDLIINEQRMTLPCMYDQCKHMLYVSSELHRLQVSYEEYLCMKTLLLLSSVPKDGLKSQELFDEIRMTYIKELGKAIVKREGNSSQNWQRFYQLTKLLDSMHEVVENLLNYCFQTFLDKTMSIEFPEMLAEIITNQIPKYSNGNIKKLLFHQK
# Test: qHTS assay to identify small molecule agonists of the glucocorticoid receptor (GR) signaling pathway (AID 720691)
# Conditions: GR-bla HeLa, beta-lactamase reporter ratio, 18 h; series mostly up to 62.4 µM; activation: at the top concentration
# Source text: U.S. Tox21 Program National Center for Advancing Translational Sciences [NCATS] NIH Chemical Genomics Center [NCGC] U.S. Environmental Protection Agency [EPA] National Institutes of Environmental Health Sciences [NIEHS] National Toxicology Program [NTP] U.S. Food and Drug Administration [FDA] Tox21 Assay Overview: The Glucocorticoid receptor (GR) is one of the members of the nuclear receptor family of ligand-dependent transcription factors. GR plays a critical role in carbohydrate, protein and lipid metabolisms and programmed cell death. CellSensor GR-bla HeLa cell line (Invitrogen) contains a beta-lactamase reporter gene under the control of the glucocorticoid response element stably integrated into HeLa cells, a cervical cancer cell line that expresses glucocorticoid receptor. The activation of the reporter gene under culture conditions can be detected by fluorescence intensity. This cell line has been used to screen the Tox21 10K compound library and to identify the compounds that activate the GR signaling.
# Tox21 Assay Protocol Summary: The GR-bla HeLa cells were dispensed at 1500 cells/6 ul/well in 1536-well black wall/clear bottom plates using a Multidrop Combi (ThermoFisher Scientific, Waltham, MA) dispenser. After the assay plates were incubated at a 37 C/5% CO2 incubator for 4 hours, 23 nL of compounds dissolved in DMSO, positive controls or DMSO only was transferred to the assay plate by a pintool station (Kalypsys, San Diego, CA). The plates were incubated at 37 C for 18 hours. After 1 uL of LiveBLAzerTM B/G FRET substrate was added using a Flying Reagent Dispenser (Aurora Discovery, San Diego, CA), the plates were incubated at room temperature for 2 hours, and fluorescence intensity was measured by an Envision plate reader (PerkinElmer, Shelton, CT).
# % is scaled to controls: 0 for no effect and ±100 for the full control effect.
SMILES,activation,Potency
CCC(C)N (stereo not given),0.58% (inactive),
Nc1cc(S(=O)(=O)O)ccc1S(=O)(=O)O,-1.3% (inactive),
C=C(C)C(=O)OCCCCCCOC(=O)C(=C)C,-0.443% (inactive),
CC(=O)OC(C(=O)c1ccccc1)c1ccccc1 (stereo not given),0.946% [at 79.2 µM] (inactive),
N#CCCOCCOCCC#N,7.56% (inactive),
CN(C)CCOCCN(C)CCO,-0.25% (inactive),
Cc1cc(O)c2c(c1)C(=O)c1cccc(O)c1C2=O,-11.8% (inactive),
C1CCN2C[C@@H]3C[C@@H](CN4CCCC[C@@H]34)[C@H]2C1,2.08% [at 29.2 µM] (inactive),
NC(Cc1c[nH]c2ccccc12)C(=O)O (stereo not given),-1.54% (inactive),
F[Si-2](F)(F)(F)(F)F,,inactive
CNC(=O)NC,-1.3% [at 79.2 µM] (inactive),
O=C(c1ccc2c(c1)C(=O)OC2=O)c1ccc2c(c1)C(=O)OC2=O,-0.836% (inactive),
FC(F)(F)c1ccc(Cl)cc1Cl,-0.12% (inactive),
CCCCC[Si](OCC)(OCC)OCC,0.0942% (inactive),
CCCCC/C=C/CC(=O)OC,-2.04% (inactive),
CC(C)(C)NCCO,-1.56% (inactive),
COc1cc(C=O)ccc1OC(=O)C(C)C,-0.572% (inactive),
NC(=O)NNC(N)=O,0.202% (inactive),
NS(=O)(=O)c1cc2c(cc1Cl)NC(CC1CCCC1)NS2(=O)=O (stereo not given),0.0177% [at 29.2 µM] (inactive),
CCNC(=O)NCCCOc1cccc(CN2CCCCC2)c1,-1.33% (inactive),

SMILES,activation,Potency
C=CC(C)(O)CC/C=C(\C)CC (stereo not given),-1.18% (inactive),
O=C(O)c1ccccc1C(=O)OCc1ccccc1,-1.37% (inactive),
NC(=O)C1(N2CCCCC2)CCN(CCCC(=O)c2ccc(F)cc2)CC1,-0.698% (inactive),
C=C[Si](C)(C)O[Si](C)(C)C=C,0.239% (inactive),
Cc1cc(C)cc([N+](=O)[O-])c1,3.77% [at 79.2 µM] (inactive),
CO/N=C(/C(=O)N[C@@H]1C(=O)N2C(C(=O)O)=C(Cn3nnc(C)n3)CS[C@H]12)c1csc(N)n1,-0.722% (inactive),
COc1cc2c(Nc3ccc(Br)cc3F)ncnc2cc1OCC1CCN(C)CC1,-1.66% (inactive),
CCN(CCC#N)c1ccccc1,-3.24% (inactive),
Cc1nc([N+](=O)[O-])cn1-c1ccc([N+](=O)[O-])cc1,-1.74% (inactive),
Cc1ccc(S(=O)(=O)NC(=O)NC2CCCCCCC2)cc1,-1.29% (inactive),
CCCCC(CC)C(=O)OC(C)C (stereo not given),3.76% (inactive),
CCCCCCCC[Si](OCC)(OCC)OCC,2.2% (inactive),
CN[C@@H]1[C@@H](O)[C@@H](O[C@@H]2[C@H](O)[C@H](O[C@H]3OC(CN)=CC[C@H]3N)[C@@H](N)C[C@H]2N)OCC1(C)O (stereo not given in full),-0.835% (inactive),
CCCCCCCCCCCCC1CO1 (stereo not given),0% (inactive),
CC(C)CCCCCCOC(=O)C1CCCCC1C(=O)OCCCCCCC(C)C (stereo not given),1.37% (inactive),
CCOC(=O)CC#N,1.89% (inactive),
C=CCOCC(O)CCl (stereo not given),0.853% (inactive),
CC(C)CCC(=O)CCC(C)C,-1.07% (inactive),
Cc1nc(C)nc(N2C[C@@H](C)N(c3ccnc([C@@H](C)O)n3)[C@@H](C)C2)n1,2.32% (inactive),
CCCCCCCCC(=O)OCC,-0.585% (inactive),
